Measured values as given in the supplement of paper PMC7366291.
Counter-ions that a name gives are not always drawn. ± gives the standard deviation or the standard deviation of the averaged measurements.

Experiments:
Settings in all cases: 25 µM; exposure: 24-48 hpf
[1] = tested on: Danio rerio Tg(wt1b:EGFP) embryo, pronephros; test: glomerular separation, fold change vs DMSO control; higher = glomeruli further apart (abnormal)
Procedure, shortened: (§1)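 Using a Fiji macro, distances and angles were calculated from 16 reference points set by hand on maximum projections of pronephroi imaged dorsally (470 nm, 10 z-slices) in agarose-filled 96-well plates. The dechorionated Tg(wt1b:EGFP) zebrafish embryos had received 25 μM compound in 0.5% DMSO in HEPES-buffered E3 with 0.003% PTU from 24 to 48 hpf at 28.5°C. Values more than 2 SD from a feature's mean were excluded. Each feature appears as a fold change over the mean of DMSO-treated embryos from the same day.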

[2] = tested on: Danio rerio Tg(wt1b:EGFP) embryo, pronephros; test: glomerular width (mean of left and right), fold change vs DMSO control; higher = wider glomerulus
Procedure, shortened: as §1

[3] = tested on: Danio rerio Tg(wt1b:EGFP) embryo, pronephros; test: fraction of imaged embryos annotated as normal kidney; higher = less nephrotoxic; extreme values may be limits of the assay
Procedure, shortened: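 The read-out is the proportion of embryos in each treatment manually annotated as normal-kidney. Exposure ran from 24 to 48 hpf at 28.5°C in 12-well plates, using dechorionated Tg(wt1b:EGFP) zebrafish embryos in 5 mM HEPES-buffered E3 with 0.003% PTU, 0.5% DMSO and 25 μM compound. For imaging, larvae were anaesthetised with tricaine, positioned dorsally in agarose-filled 96-well plates and captured by widefield fluorescence (470 nm, 10 z-slices), with scoring done on maximum projections.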

[4] = tested on: Danio rerio Tg(wt1b:EGFP) embryo, pronephros; test: pronephric angle neck segment to proximal convoluted tubule (mean of left and right), fold change vs DMSO control; higher = larger pronephric angle
Procedure, shortened: as §1

Row | SMILES | glomerular separation [1] | glomerular width [2] | fraction of imaged embryos annotated as normal kidney [3] | pronephric angle neck segment [4]
1 | CC(C)[N+](C)(CCOC(=O)C1c2ccccc2Oc2ccccc21)C(C)C [Propantheline bromide] | 1.29 ± 0.47 | 0.966 ± 0.062 | 0.667 | 0.942 ± 0.01
2 | CC(C)(C)NC[C@H](O)COc1cccc2c1CCCC2=O [(-) -Levobunolol hydrochloride] | 0.705 ± 0.17 | 1.07 ± 0.0039 | 0.917 | 0.944 ± 0.052
3 | CCOC(=O)C1=C(C)NC(C)=C(C(=O)OC)C1c1cccc([N+](=O)[O-])c1 (centres undefined) [Nitrendipine] | 5.49 ± 1 | 0.6357 ± 0.0031 | 0 | 1.29 ± 0.044
4 | NC(=O)N1c2ccccc2C=Cc2ccccc21 [Carbamazepine] | 0.842 ± 0.19 | 0.99 ± 0.04 | 0.667 | 0.955 ± 0.025
5 | CC(=O)c1ccc2c(c1)N(CCCN1CCC(CCO)CC1)c1ccccc1S2 [Piperacetazine] | 0.868 ± 0.28 | 0.976 ± 0.023 | 0.833 | 1.01 ± 0.081
6 | Cc1ccc2c(c1)c1c3n2CCNC3CCC1 (centres undefined) [Pirlindole mesylate] | 0.876 ± 0.33 | 1.07 ± 0.036 | 0.833 | 0.95 ± 0.0043
7 | Nc1ccc(S(=O)(=O)Nc2ccnn2-c2ccccc2)cc1 [Sulfaphenazole] | 1.06 ± 0.3 | 1.022 ± 0.0084 | 0.917 | 1.02 ± 0.024
8 | CN(C/C=C/C#CC(C)(C)C)Cc1cccc2ccccc12 [Terbinafine] | 1.03 ± 0.34 | 1 ± 0.012 | 1 | 1.01 ± 0.025
9 | CC(C)n1c(/C=C/C(O)CC(O)CC(=O)O)c(-c2ccc(F)cc2)c2ccccc21 (centres undefined) [Fluvastatin sodium salt] | 4.31 ± 1.6 | 0.609 ± 0.057 | 0 | 1.56 ± 0.093
10 | NC(=O)c1cc[n+](CC2=C(C(=O)[O-])N3C(=O)[C@@H](NC(=O)[C@@H](c4ccccc4)S(=O)(=O)O)[C@H]3SC2)cc1 [Cefsulodin sodium salt] | 0.67 ± 0.22 | 1.08 ± 0.02 | 0.833 | 0.976 ± 0.034
11 | N=C(N)c1ccc(OCCCCCOc2ccc(C(=N)N)cc2)cc1 [Pentamidine isethionate] | 0.801 ± 0.21 | 0.99 ± 0.024 | 1 | 0.982 ± 0.02
12 | CCN1CCCC1CNC(=O)c1cc(S(=O)(=O)CC)c(N)cc1OC (centres undefined) [Amisulpride] | 0.971 ± 0.31 | 1.04 ± 0.042 | 0.9 | 0.9586 ± 0.0016
13 | CC1COc2c(N3CCN(C)CC3)c(F)cc3c(=O)c(C(=O)O)cn1c23 (centres undefined) [Ofloxacin] | 1.32 ± 0.67 | 1.043 ± 0.0041 | 0.833 | 1.06 ± 0.038
14 | Clc1ccc(Nc2nnc(Cc3ccncc3)c3ccccc23)cc1 [Vatalanib] | 1.37 ± 0.99 | 0.886 ± 0.039 | 0.833 | 1.02 ± 0.046
15 | CC(=O)c1ccc(S(=O)(=O)NC(=O)NC2CCCCC2)cc1 [Acetohexamide] | 0.839 ± 0.25 | 1.05 ± 0.023 | 0.833 | 0.9767 ± 0.0092
16 | CC(C(=O)O)c1ccc2c(c1)Cc1cccnc1O2 (centres undefined) [Pranoprofen] | 0.724 ± 0.18 | 0.956 ± 0.035 | 0.583 | 1.049 ± 0.01
17 | CCOC(=O)/C=C(C)/C=C/C=C(C)/C=C/c1c(C)cc(OC)c(C)c1C [Etretinate] | 0.794 ± 0.27 | 0.831 ± 0.034 | 1 | 1.093 ± 0.01
18 | CCC(C)(CN(C)C)OC(=O)c1ccccc1 (centres undefined) [Amyleine hydrochloride] | 1.1 ± 0.77 | 1.04 ± 0.028 | 0.833 | 0.9967 ± 0.0077
19 | Cc1ncc(CO)c(CO)c1O [Pyridoxine hydrochloride] | 0.838 ± 0.25 | 1.04 ± 0.019 | 1 | 1.06 ± 0.061
20 | CN(C)[C@@H]1C(O)=C(C(N)=O)C(=O)[C@@]2(O)C(O)=C3C(=O)c4c(O)ccc(Cl)c4[C@@](C)(O)[C@H]3C[C@@H]12 [Chlortetracycline hydrochloride] | 1.18 ± 0.35 | 1.04 ± 0.012 | 0.583 | 0.9692 ± 0.0065
21 | COc1ccc(C[C@@H]2c3cc(OC)c(OC)cc3CC[N@+]2(C)CCC(=O)OCCCCCOC(=O)CC[N@@+]2(C)CCc3cc(OC)c(OC)cc3[C@H]2Cc2ccc(OC)c(OC)c2)cc1OC [Cisatracurium besylate] | 0.571 ± 0.3 | 1.21 ± 0.0036 | 0.833 | 0.984 ± 0.035
22 | Cc1oncc1C(=O)Nc1ccc(C(F)(F)F)cc1 [Leflunomide] | 2.27 ± 1 | 1.19 ± 0.15 | 0.167 | 1.23 ± 0.054
23 | COc1c(O[C@@H]2O[C@H](CO)[C@@H](O)[C@H](O)[C@H]2O)cc2c(c1OC)-c1ccc(SC)c(=O)cc1[C@@H](NC(C)=O)CC2 [Thiocolchicoside] | 1.03 ± 0.41 | 0.909 ± 0.018 | 0.833 | 0.932 ± 0.027
24 | COc1ccc2c(c1)c(CC(=O)O)c(C)n2C(=O)c1ccc(Cl)cc1 [Indomethacin] | 3.64 ± 1.7 | 0.781 ± 0.045 | 0 | 1.62 ± 0.03
25 | OC(c1cc(C(F)(F)F)nc2c(C(F)(F)F)cccc12)C1CCCCN1 (centres undefined) [Mefloquine hydrochloride] | 1.17 ± 0.51 | 1.01 ± 0.019 | 0.667 | 1.017 ± 0.0068
26 | CC(N)C12CC3CC(CC(C3)C1)C2 (centres undefined) [Rimantadine Hydrochloride] | 0.846 ± 0.35 | 0.967 ± 0.064 | 0.917 | 1.04 ± 0.04
